KB-3-1 cytotox: KB-3-1 parental cell cytotoxicity. Potency, µM (series often up to 46.1 µM), actives largely listed as cytotoxic. AID 1347075. actives 1.4% (n = 400,000). KB-3-1 viability, CellTiter-Glo ATP luminescence, 72 h; note: % is set by controls: 0 for no effect and ±100 for the full control effect; nearly all actives have a fitted effect of over 60% in size
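Multi-concentration cytotoxicity screen in KB-3-1 cells grown in DMEM lacking phenol red with 10% FBS. After 72 h at 37 °C with compound, ATP-dependent luminescence was recorded.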
S2 tox: viability counter-screen for ATXN expression inhibitors. S2 cells (HEK-293 line with an ATXN2-luciferase reporter) viability, CellTiter-Fluor protease fluorescence, 24 h. AID 651635. Potency, µM (titrated, usually from 56.7 µM), usual class: cytotoxic. actives 0.49% (n = 400,000); note: nearly all actives have a fitted effect of over 40% in size
KB-V1 cytotox: kills drug-selected multidrug resistant KB-V1 cells; KB-V1 MDR cells viability, CellTiter-Glo, 72 h; Potency, µM (titrated, usually from 46.1 µM), hits mostly cytotoxic; actives 3.4% (n = 400,000); AID 1347076; note: % is set by controls: 0 for no effect and ±100 for the full control effect; nearly all actives have a fitted effect of over 60% in size
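KB-V1, DMEM (no phenol red) + 10% FBS; cpd pin-transferred, titration series; 72 h, 37 degrees C; CellTiter-Glo, luminescence. Data normalized, curve-fit.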
HT1080-NT tox: kills 2HG-producing HT-1080-NT fibrosarcoma cells. actives 1.6% (n = 360,000). HT-1080-NT fibrosarcoma viability, CellTiter-Glo ATP luminescence, 48 h. Potency, µM (highest dose often 46.1 µM), inactives show at the top dose activity, negative = less viability, most hits filed as cytotoxic. AID 686970;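 note: NT is the 2HG producing partner of a matched IDH1 knockdown line; 0% = DMSO-treated cells and -100% = media-only wells without cells; nearly all actives have a fitted effect of over 55% in size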
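750 cells/well, RPMI + 5% FBS; 2 h settle, compound pin-transfer, 48 h at 37 degrees C. CellTiter-Glo 10 min RT, luminescence. Normalized to DMSO and media-only wells.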
ATXN2 expr inh: reduces ATXN2 reporter expression in HEK-293 cells; HEK-293 ATXN2-luciferase reporter, luminescence, 24 h; Potency, µM (top dose mostly 57 µM), for the others: at the top dose activity change, negative = inhibition, actives largely listed as inhibitors; actives 0.72% (n = 360,000); note: % is set by controls: 0 for no effect and ±100 for the full control effect; nearly all actives have a fitted effect of over 55% in size
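qHTS (up to 57 uM final) was run with 24 h compound exposure of reporter cells at 37 °C. Each well was multiplexed: SteadyGlo luminescence measured ATXN2-luciferase expression after a fluorogenic Gly-Phe-AFC viability readout (25 uM final).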
HT1080 IDH1KD tx: HT-1080 IDH1 knockdown cell toxicity (counter line). HT-1080 IDH1 knockdown viability, ATP luminescence, 48 h. Potency, µM (titrated, usually from 46.1 µM), for the others: top-dose activity, negative = toxicity, actives largely listed as cytotoxic. actives 2% (n = 360,000);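 note: 0% = DMSO wells and -100% = cell-free medium wells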
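Viability of IDH1-knockdown HT-1080 fibrosarcoma cells was assessed by CellTiter-Glo after 48 h at 37 °C with titrated compound; concentration-effect curves were classified by fit quality and response size.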
* = called active by the depositor; i = inactive; ? = inconclusive; . = no result shown. A selection: hits, their analogues and other compounds. The true share with any hit is near 6.2%. Calls come from the whole dose curve; as a rule, active = well fitted curve in the direction sought with a large enough effect; inconclusive = small, poorly fitted or top-dose-only effect, or another doubt; inactive = no such curve, though single readings can be large; an effect the other way counts as inactive or inconclusive. Potency is the fitted concentration of half-maximal effect.

SMILES	KB-3-1 cytotox	S2 tox	KB-V1 cytotox	HT1080-NT tox	ATXN2 expr inh	HT1080 IDH1KD tx
Cc1ccc(NC(=O)c2ccccc2OCC(=O)Nc2ccccc2F)cc1S(=O)(=O)N(C)C	5.17µM*	i	?	-24.4%	.	?
COc1ccc2c(-c3ccc(S(N)(=O)=O)cc3)c(-c3ccc(S(C)(=O)=O)cc3)sc2c1	i	i	i	23.1µM*	?	?
O=C(N1CCN(c2ccc(F)cc2)CC1)C1(c2cccs2)CCOCC1	i	i	23.1µM*	0.4%	-9.2%	-3.3%
CCc1nnc(NS(=O)(=O)c2ccc(N=Cc3c(C)[nH]n(-c4ccc(C)c(C)c4)c3=O)cc2)s1	?	i	?	?	11.7%	20.6µM*
O=C(Cn1cncn1)N1CCOc2ccc(CN3CCN(c4ccccc4)CC3)cc2C1	.	i	.	.	.	.
O=C(COC(=O)c1ccc(O)cc1)c1ccc2c(c1)OCCO2	i	i	i	-5.4%	14.1%	-3.9%
CC[C@@H](C)[C@H](NC(=O)OC(C)(C)C)c1nnc(S(=O)(=O)Cc2cc(C)ccc2C)o1	i	.	?	16.4µM*	?	10.3µM*
Cc1ccc(C(=O)Nc2ccc(-c3cn4cccnc4n3)cc2)cc1C	?	?	i	.	?	.
CCOC(=O)Cn1c(=O)cc(-c2ccccc2)c2c(C)nn(C)c21	i	i	i	.	-3.7%	.
CNc1nc(NCc2ccc(N(C)C)cc2)c2sccc2n1	i	?	i	?	-17.5%	?
Cc1ccc(-c2cc(C(=O)N/N=C/c3c[nH]c4ccccc34)[nH]n2)cc1	5.17µM*	i	10.3µM*	?	-10.0%	2.91µM*
Nc1ccc(-c2nc3ccc(C(=O)O)cc3s2)cc1	i	i	i	-24.0%	1.41µM*	?
CCN1C(=O)N2C[C@H]3CON(C)[C@H]3C[C@H]2c2ccccc21	i	i	i	9.9%	6.4%	15.2%
COc1cc2c(cc1OC)C(C)N(C(=O)c1ccc(C)o1)CC2 (centres undefined)	?	i	16.4µM*	?	-6.5%	?
CC1CCCN(C(=O)CSc2cnc3ccccc3n2)C1 (centres undefined)	i	i	9.2µM*	1.4%	26.8%	-12.1%
COc1cc(C2c3cc4c(cc3C(O)C3COCC23)OCO4)cc(OC)c1OC (centres undefined)	5.17µM*	i	?	25.9µM*	-9.0%	?
Cc1cccc(C=Nc2ccccc2C(N)=O)c1	23.1µM*	i	6.51µM*	10µM*	10.6%	7.08µM*
CC12CCC(c3c(C(=O)Nc4nccs4)nn(-c4ccccc4)c31)C2(C)C (centres undefined)	i	i	i	?	0.0%	14.1µM*
CCCCNC(=O)CSc1nc2ccc(N3CCOCC3)cc2c(=O)n1CCc1ccccc1	i	i	0.581µM*	1.2%	-4.6%	5.5%
CC1OC(CCc2cccc(Cl)c2)Cc2[nH]c(=S)[nH]c(=O)c21 (centres undefined)	i	i	?	-14.4%	-0.8%	-5.4%
Cc1ccc(NC(=S)NNC(=O)c2ccc(N3CCOCC3)c([N+](=O)[O-])c2)cc1Cl	?	i	16.4µM*	3.8%	-13.3%	15.6%
O=[N+]([O-])c1ccc(NC(=S)NCc2ccncc2)cc1	i	i	?	-20.7%	-35.5%	-5.7%
COc1ccc2cc1Oc1ccc(cc1)CC1c3c(cc(OC)c4c3Oc3cc5c(cc3O4)CCNC5C2)CCN1C (centres undefined)	16.4µM*	8.44µM*	?	?	10.6µM*	18.4µM*
Cc1ccc(-c2n[nH]c(=S)n2-c2ccccc2)cc1	?	i	i	10.9%	0.4%	12.5%
O=C(Nc1cccc(N2CCC(NCc3cnn(-c4ccccc4)n3)CC2)c1)c1cccnc1	.	i	.	.	.	.
O=C(Nc1ccc2nn(-c3ccc(F)cc3)nc2c1)c1cccc2c(Cl)cccc12	i	i	i	.	0.5%	.
CC1CCCCC1NC(=O)CCCn1c(=S)[nH]c2ccccc2c1=O (centres undefined)	i	i	i	-6.0%	-8.6%	-22.8%
CCCCCCC1CCC(C(=O)NC(C(=O)O)C(C)C)CC1 (centres undefined)	i	i	i	.	-2.1%	.
Cc1sc2ncn(CC(=O)Nc3ccc(F)cc3Cl)c(=O)c2c1S(=O)(=O)N1CCN(c2ncccn2)CC1	i	i	?	.	-5.7%	.

High-throughput results (PubChem BioAssay)
